The assay deals with PUM1 PUF domain R5-ERF (Homo sapiens, UniProt Q14671 828-1176, C1007E;Q1011F). Nature of the assay: yeast three-hybrid, YBZ-1, SC-Leu-His + 0.5 mM 3-AT, 4 days. Conditions: tags: N-Gal4 AD-HA kept; label: inside an RPR1-promoter hybrid RNA with tandem MS2 sites; ssRNA. The procedure, abridged: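 Pumilio-1 PUF domain libraries, randomized (NNK) at the three base-contacting residues of each repeat, were co-expressed with matching RNA elements from a centromeric plasmid in strain YBZ-1 (LexA–MS2 coat fusion, HIS3 reporter). Transformants were plated on SC-Leu (input) and SC-Leu-His + 0.5 mM 3-AT (selection) for four days, and repeat regions were PCR-amplified and Illumina-sequenced. The interaction score is the log2 change in variant frequency from input to selection, with pseudocount 1 where absent.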
As to “GGCUAGAACUAGUGGAUCCCCCGGCGCCCGGCGGCUCGAGCCCGGGUAAGUGUUAAUAGUCUGCAUGCCGCCGGGCGCCAUGCCUGCAGGUCGACUCUAGAAAACAUG”, the binding signal was 3.92 log2 enrichment (interaction score).

As to “GGCUAGAACUAGUGGAUCCCCCGGCGCCCGGCGGCUCGAGCCCGGGUAAGUGUCAAUAGUCUGCAUGCCGCCGGGCGCCAUGCCUGCAGGUCGACUCUAGAAAACAUG”, the binding signal was 3.35 log2 enrichment (interaction score).

“GGCUAGAACUAGUGGAUCCCCCGGCGCCCGGCGGCUCGAGCCCGGGUAAGUGUAAAUAGUCUGCAUGCCGCCGGGCGCCAUGCCUGCAGGUCGACUCUAGAAAACAUG”: the binding signal is 2.71 log2 enrichment (interaction score).

(Values after article PMC8384837, “Expanding the binding specificity for RNA recognition by a PUF domain”.)
